Experiment [1] has as its target Sphingosine kinase 1 (Homo sapiens) (UniProt Q9NYA1). The following applies: at 1 µM.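 Also: mean SPHK1 inhibition value reported from the GSK PKIS kinase panel screen.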
In experiment [2] the target is T1, Sphingosine kinase 2 (Homo sapiens) (UniProt Q9NRA0).
T1 sequence (whole entry): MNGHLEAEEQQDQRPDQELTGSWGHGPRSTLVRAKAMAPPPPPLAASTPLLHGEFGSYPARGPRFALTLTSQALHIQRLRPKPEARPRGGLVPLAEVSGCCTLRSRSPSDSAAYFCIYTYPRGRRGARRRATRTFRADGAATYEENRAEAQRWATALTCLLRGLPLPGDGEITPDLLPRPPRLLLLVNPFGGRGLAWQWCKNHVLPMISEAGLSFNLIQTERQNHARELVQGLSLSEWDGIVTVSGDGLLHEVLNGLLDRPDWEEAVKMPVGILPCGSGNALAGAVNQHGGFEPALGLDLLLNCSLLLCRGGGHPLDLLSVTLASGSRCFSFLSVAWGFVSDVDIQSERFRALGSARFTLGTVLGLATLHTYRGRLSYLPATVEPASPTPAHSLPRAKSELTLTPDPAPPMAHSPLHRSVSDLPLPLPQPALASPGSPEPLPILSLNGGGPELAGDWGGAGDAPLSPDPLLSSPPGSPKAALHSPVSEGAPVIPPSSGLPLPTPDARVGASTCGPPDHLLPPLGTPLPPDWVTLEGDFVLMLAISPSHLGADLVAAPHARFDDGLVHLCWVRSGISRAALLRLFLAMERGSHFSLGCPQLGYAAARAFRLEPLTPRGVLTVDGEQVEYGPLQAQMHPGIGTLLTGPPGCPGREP
The following applies: at 0.1 µM.

Experiment [3] has as its target T1, Sphingosine kinase 2 (Homo sapiens). Conditions: at 1 µM.
The target of experiment [4] is Casein kinase II subunit alpha (Homo sapiens) (UniProt P68400). The following applies: at 0.1 µM.
Chain of Casein kinase II subunit alpha (Homo sapiens) (P68400 whole entry, looked up): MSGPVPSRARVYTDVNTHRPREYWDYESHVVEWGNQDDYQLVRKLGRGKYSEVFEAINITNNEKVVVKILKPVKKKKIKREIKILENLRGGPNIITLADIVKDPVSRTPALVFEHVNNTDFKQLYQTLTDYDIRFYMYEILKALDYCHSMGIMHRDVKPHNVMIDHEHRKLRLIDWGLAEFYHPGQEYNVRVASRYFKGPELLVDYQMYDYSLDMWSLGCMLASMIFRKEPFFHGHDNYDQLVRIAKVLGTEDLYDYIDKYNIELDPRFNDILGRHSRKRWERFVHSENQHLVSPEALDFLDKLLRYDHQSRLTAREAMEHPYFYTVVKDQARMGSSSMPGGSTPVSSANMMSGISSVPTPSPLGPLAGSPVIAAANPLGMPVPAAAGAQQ
Experiment [5] shares this target. Conditions: at 1 µM.
Experiment [6] addresses T2, Inhibitor of nuclear factor kappa-B kinase subunit alpha (Homo sapiens) (UniProt O15111).
T2 sequence (whole entry): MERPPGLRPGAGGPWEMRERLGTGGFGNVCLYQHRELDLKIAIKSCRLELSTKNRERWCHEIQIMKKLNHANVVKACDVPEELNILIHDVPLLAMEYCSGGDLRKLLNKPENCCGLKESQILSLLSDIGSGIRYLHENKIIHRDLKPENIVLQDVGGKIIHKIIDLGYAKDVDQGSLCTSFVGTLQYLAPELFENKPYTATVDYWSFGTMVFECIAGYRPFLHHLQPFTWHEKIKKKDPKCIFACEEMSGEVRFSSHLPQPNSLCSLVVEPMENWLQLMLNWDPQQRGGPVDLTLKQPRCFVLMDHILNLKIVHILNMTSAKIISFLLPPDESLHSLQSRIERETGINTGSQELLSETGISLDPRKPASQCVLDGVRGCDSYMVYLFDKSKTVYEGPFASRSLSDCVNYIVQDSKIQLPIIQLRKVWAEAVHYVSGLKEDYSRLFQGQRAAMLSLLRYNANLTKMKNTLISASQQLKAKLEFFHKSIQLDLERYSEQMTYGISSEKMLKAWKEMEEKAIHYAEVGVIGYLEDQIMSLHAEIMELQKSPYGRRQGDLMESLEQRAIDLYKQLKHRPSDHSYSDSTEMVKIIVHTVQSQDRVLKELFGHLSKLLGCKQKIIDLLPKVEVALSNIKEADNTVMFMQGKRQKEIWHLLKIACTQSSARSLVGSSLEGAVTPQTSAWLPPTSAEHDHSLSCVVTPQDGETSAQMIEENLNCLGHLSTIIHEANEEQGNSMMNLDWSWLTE
The following applies: at 0.1 µM.

Experiment [7] addresses T2, Inhibitor of nuclear factor kappa-B kinase subunit alpha (Homo sapiens). Conditions: at 1 µM.
In experiment [8] the target is T3, Inhibitor of nuclear factor kappa-B kinase subunit beta (Homo sapiens) (UniProt O14920).
T3 sequence (whole entry): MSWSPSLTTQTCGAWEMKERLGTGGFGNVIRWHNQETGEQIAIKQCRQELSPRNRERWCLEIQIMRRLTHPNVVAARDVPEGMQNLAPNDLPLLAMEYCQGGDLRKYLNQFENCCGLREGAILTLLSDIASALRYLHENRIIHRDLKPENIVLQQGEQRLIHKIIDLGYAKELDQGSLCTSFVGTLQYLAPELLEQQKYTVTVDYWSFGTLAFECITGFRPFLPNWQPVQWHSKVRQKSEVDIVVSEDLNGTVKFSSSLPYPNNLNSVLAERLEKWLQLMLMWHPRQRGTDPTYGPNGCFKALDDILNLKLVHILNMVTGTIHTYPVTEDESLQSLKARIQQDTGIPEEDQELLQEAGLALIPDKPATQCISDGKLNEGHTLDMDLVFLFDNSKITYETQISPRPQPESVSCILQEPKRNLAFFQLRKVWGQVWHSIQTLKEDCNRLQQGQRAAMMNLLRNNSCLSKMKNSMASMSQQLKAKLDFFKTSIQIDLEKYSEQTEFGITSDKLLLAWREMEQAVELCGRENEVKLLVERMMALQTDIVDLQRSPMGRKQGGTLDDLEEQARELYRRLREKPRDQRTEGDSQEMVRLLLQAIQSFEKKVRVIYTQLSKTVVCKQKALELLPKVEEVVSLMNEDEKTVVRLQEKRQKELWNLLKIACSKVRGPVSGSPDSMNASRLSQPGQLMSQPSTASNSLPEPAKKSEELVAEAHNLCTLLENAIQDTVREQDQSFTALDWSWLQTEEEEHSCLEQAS
Conditions: at 0.1 µM.

Experiment [9] addresses T3, Inhibitor of nuclear factor kappa-B kinase subunit beta (Homo sapiens). The following applies: at 1 µM.
Experiment [10] has as its target T4, Inhibitor of nuclear factor kappa-B kinase subunit epsilon (Homo sapiens) (UniProt Q14164).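 Also: mean inhibition of IKKε reported, from the GSK PKIS dataset.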
T4 sequence (whole entry): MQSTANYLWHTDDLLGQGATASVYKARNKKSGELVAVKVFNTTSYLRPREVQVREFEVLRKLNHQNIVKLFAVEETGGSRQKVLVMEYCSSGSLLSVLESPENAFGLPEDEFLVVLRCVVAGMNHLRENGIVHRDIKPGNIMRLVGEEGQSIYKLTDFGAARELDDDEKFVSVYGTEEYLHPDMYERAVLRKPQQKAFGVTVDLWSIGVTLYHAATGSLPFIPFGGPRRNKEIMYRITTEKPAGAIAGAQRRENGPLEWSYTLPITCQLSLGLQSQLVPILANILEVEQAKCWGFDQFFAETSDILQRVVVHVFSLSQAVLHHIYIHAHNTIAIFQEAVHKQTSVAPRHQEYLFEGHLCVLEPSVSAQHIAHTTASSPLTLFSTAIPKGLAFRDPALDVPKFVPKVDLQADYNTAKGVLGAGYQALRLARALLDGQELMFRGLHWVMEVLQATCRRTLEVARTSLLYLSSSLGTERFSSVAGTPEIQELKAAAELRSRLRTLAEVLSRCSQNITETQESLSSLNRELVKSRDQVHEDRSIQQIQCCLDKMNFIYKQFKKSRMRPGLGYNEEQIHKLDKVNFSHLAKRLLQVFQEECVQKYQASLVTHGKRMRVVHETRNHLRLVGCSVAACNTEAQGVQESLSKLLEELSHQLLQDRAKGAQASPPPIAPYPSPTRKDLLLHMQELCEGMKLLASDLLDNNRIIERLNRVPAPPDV
The following applies: at 0.1 µM.

Chain of Sphingosine kinase 1 (Homo sapiens) (Q9NYA1 whole entry): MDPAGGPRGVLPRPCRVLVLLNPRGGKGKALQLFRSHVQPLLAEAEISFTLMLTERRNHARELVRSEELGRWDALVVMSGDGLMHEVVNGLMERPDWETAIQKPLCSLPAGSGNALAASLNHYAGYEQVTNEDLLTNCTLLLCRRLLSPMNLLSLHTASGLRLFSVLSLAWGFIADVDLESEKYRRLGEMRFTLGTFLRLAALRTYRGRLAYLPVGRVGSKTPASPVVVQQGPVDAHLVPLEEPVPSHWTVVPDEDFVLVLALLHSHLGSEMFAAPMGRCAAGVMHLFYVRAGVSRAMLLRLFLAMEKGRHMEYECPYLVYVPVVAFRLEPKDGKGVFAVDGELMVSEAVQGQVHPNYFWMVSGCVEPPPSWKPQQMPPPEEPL

With `CN(C)CCCNc1nccc(-c2c(-c3ccc(F)cc3)nn3cc(C(F)(F)F)ccc23)n1`, the inhibition in experiment [1] is -2.46%; in experiment [2] it was -0.03%; in experiment [3], -0.25%; in experiment [4], 1.85%; in [5], 6.47%; in experiment [6], 4.46%. Also, the inhibition in experiment [7] was -1.7%; in experiment [8], 1.56%; in [9], 0%; in experiment [10] it was 2.49%.
For `COc1cccc(-n2cnc3c(N/N=C/c4ccncc4)ncnc32)c1`, the inhibition was 0.02% in experiment [1]; 0.58% in experiment [2]; -0.25% in [3]; 0.97% in experiment [4]; 10.8% in experiment [5]; 0.84% in experiment [6]. The inhibition in experiment [7] is -1.74%; in [8], 1.12%; in experiment [9], 3.32%; in experiment [10], 3.81%.
In the case of `COc1ccc(C2=C(N3CCc4ccccc43)C(=O)NC2=O)cc1`, the inhibition was -5.21% in experiment [1]; 0.83% in experiment [2]; 0.21% in experiment [3]; 5.6% in [4]; 6.96% in [5]; 9.04% in experiment [6]. Moreover, the inhibition in [7] came to 6.68%; in [8], 6.54%; in [9], 3.83%; in [10], 13.5%.
As to `COc1cccc(/C=N/Nc2ncnc3c2cnn3-c2cccc(OC)c2)c1`, the inhibition was 0.34% in experiment [1]; -0.71% in [2]; -0.63% in [3]; 5.99% in experiment [4]; 3.05% in [5]; 7.48% in [6]. Moreover, the inhibition in [7] is -3.48%; in experiment [8], 6.4%; in experiment [9], 6%; in [10], 4.37%.
Consider `C[C@@H](Oc1cc(-n2cnc3ccc(OCC4CCN(C)CC4)cc32)sc1C(N)=O)c1ccccc1Cl`, for which the inhibition in experiment [1] was 1.57%; in [3], -0.12%; in experiment [4], 6.48%; in experiment [5], 19.4%; in experiment [6], 5.03%; in experiment [7], 1.69%. Also, the inhibition in [8] was 1.98%; in [9], 3.37%; in experiment [10] it was 2.73%.
On to `COc1ccc2cc(-c3c(-c4ccncc4)nc(-c4ccc(S(C)(=O)=O)cc4C)n3C)ccc2c1`, for which the inhibition was -0.37% in experiment [1]; -0.27% in experiment [2]; 4.01% in [3]; 3.63% in experiment [4]; 4.57% in experiment [5]; -0.1% in [6]. The inhibition in experiment [7] came to 3.23%; in [8], 6.82%; in [9], 7.83%; in experiment [10], 6.25%.
Take `CCc1cccc(CC)c1/C=C/c1cncc(C(=O)NC)c1`: the inhibition in experiment [1] is -1.72%; in experiment [2] it was 0.98%; in experiment [3], 1.95%; in [4], -0.28%; in experiment [5], -1.26%; in experiment [6], -2.82%. Also, the inhibition in experiment [7] is -5.51%; in experiment [8], 4.86%; in experiment [9], 2.91%; in experiment [10], 1.34%.
For `C/C(Nc1ccc(S(N)(=O)=O)cc1)=C1/C(=O)Nc2ccccc21`, the inhibition is 2.7% in [1]; 0.02% in [2]; 0.53% in experiment [3]; -0.1% in experiment [4]; 7.42% in [5]; 4.91% in experiment [6]. Besides, the inhibition is 2.59% in experiment [7], -0.76% in [8], 1.17% in [9] and -2.73% in [10].
Regarding `CCc1nccc2c1nc(-c1nonc1N)n2CC`, the inhibition is -1.61% in experiment [1]; 1.28% in [2]; 1.35% in experiment [3]; 0.7% in [4]; -1.05% in experiment [5]; 2.04% in experiment [6]. Moreover, the inhibition in experiment [7] is -4.71%; in experiment [8], 0.02%; in experiment [9], -1.22%; in experiment [10], 0.57%.

The record behind these values is ChEMBL document CHEMBL1961873, “Compounds: GSK PKIS; Assays: Nanosyn kinase panel” (2012).
